Screening data (PubChem BioAssay)
In the library only some 6.9% were active in any assay of this set; here they are far more common.
NR3A LBD binder – modulators (binders) of human NR3A ligand-binding domain; 340,000 tested, 2.5% active; Tm shift relative to glycine control, % at 25 µM; NR3A LBD differential scanning fluorimetry, Tm shift; 0% = protein alone, 100% = glycine-bound protein;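 active = melting temperature shift of at least 10% of the positive control shift, at one fixed dose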
SKKanGAS inh – SKKanGAS growth inhibition; S. pyogenes SKKanGAS, kanamycin growth, BacTiter-Glo, 6 h; inhibition, % at 7.5 µM; 300,000 tested, 1.3% active; AID 1662;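 active = mean replicate score, as percent of positive control median, at least 50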;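 also: strain carries kanamycin resistance gene driven by streptokinase promoter and grows in 40 µg/ml kanamycin; loss of luminescence reflects streptokinase promoter inhibition or plain growth inhibition; 0% = median of DMSO wells and 100% = positive control at its reference dose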
MPTP block – inhibitors of mitochondrial permeability transition pore. isolated mouse mitochondria, Ca2+ swelling absorbance, 30 min. inhibition, % at 10 µM. 360,000 tested, 1.4% active. AID 602449;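 active = inhibition of 50% or more, scaled per plate between neutral and stimulator controls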;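 also: 0% = DMSO wells given calcium and 100% = 1 mM EGTA wells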
Beta apoptosis – beta cell apoptosis inhibition; INS-1E cytokine-induced death, ATP luminescence, 48 h; percent of positive-control rescue, neutral wells zero; protection from apoptosis, % (no concentration beside the values); 300,000 tested, 0.8% active; AID 435005;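 active = Every replicate reaches about 75%, or at least half do and their mean reaches it too, limit read from the data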;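 also: 0% = cytokine-treated negative control wells and 100% = positive control rescue; higher means more ATP so stronger rescue from cytokine killing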
Mdm2 MdmX PPI – inhibitors of human Mdm2/MdmX interaction. O15151+Q00987. SaOS-2 split-luciferase Mdm2/MdmX complementation, luminescence. inhibition, % at 8 µM. 330,000 tested, 3% active. AID 485346;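 active = inhibition of at least 50% at 8 µM in the primary screen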
Target sequence (O15151 whole entry, looked up): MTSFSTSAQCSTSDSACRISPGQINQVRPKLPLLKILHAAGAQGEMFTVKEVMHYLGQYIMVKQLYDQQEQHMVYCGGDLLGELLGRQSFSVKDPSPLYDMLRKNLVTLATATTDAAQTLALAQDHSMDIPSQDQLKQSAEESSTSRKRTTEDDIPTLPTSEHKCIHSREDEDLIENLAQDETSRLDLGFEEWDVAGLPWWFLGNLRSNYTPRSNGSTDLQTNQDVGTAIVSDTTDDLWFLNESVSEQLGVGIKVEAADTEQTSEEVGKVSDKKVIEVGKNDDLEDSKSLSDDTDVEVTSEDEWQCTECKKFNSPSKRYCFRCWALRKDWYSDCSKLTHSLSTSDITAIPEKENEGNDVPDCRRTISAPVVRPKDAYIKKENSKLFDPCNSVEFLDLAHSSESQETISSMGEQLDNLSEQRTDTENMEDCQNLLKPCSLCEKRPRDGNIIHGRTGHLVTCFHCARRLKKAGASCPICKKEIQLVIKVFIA
Target sequence (Q00987 whole entry, looked up): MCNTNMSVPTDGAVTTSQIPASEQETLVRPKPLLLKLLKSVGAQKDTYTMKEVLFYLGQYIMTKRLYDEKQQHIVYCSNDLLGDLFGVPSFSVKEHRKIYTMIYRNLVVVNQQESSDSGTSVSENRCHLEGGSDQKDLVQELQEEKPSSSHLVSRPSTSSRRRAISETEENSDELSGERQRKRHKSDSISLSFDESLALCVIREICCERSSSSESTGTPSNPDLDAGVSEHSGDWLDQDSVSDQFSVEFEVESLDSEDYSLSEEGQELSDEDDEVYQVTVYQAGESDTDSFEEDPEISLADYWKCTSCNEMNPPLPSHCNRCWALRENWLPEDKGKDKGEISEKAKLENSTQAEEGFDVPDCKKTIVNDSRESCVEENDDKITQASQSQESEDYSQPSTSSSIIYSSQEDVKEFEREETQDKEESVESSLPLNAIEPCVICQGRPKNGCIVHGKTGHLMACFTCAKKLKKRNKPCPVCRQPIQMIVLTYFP
CSC inhib – cancer stem cell inhibition. cancer stem cell-like cells viability, luminescence. inhibition, % at 7.5 µM. 300,000 tested, 1.1% active. AID 2717; in the data active = inhibition above about 75%; tested in HMLE shEcad cells
Mdm2 MdmX conf – confirmation of human Mdm2/MdmX interaction inhibitors. inhibition, % at 8 µM. Mdm2-MdmX binding, luminescent assay. 10,000 tested, 55% active. shares compounds with Mdm2 MdmX PPI; in the data active = inhibition above about 40%
Full FLuc ctr – inhibits full-length luciferase, flagging false Mdm2/MdmX hits; SaOS-2 full-length luciferase counterscreen, luminescence; shares compounds with Mdm2 MdmX PPI; 6,200 tested, 77% active; inhibition, % at 8 µM; AID 504607;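 active = mean inhibition at 8 µM reaching about 37%, which flags the compound as non-specific, limit read from the data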;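 also: p53-null SaOS-2 cells with luciferase driven by a doxycycline-inducible promoter; compound on cells about two nights before reading with doxycycline added after day one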
The depositor's hits bear a star; x = no result shown.

SMILES	NR3A LBD binder	SKKanGAS inh	MPTP block	Beta apoptosis	Mdm2 MdmX PPI	CSC inhib	Mdm2 MdmX conf	others
CC(OC(=O)/C=C/c1ccc2ccccc2n1)C(=O)N(C)c1ccccc1 (centres undefined)	0	x	-1	2	65*	x	35	Full FLuc ctr=56*
Cc1ccc2[nH]cc(/C=C/c3cc[n+](C)cc3)c2c1	4	-6	1	121*	72*	-10	61*	Full FLuc ctr=57*
CC(C)c1ccc(NC(=O)CN2C(=O)c3ccccc3S2(=O)=O)cc1	-4	-2	0	1	37	9	x
O=C(NNC(=O)c1ccc(Br)s1)c1ccc(F)c(S(=O)(=O)N2CCOCC2)c1	-3	x	2	6	13	x	x
N#Cc1ccc(NC(=O)CN2C(=O)NC3(CCCC3)C2=O)cc1	-1	1	1	-3	-15	0	x
CC(=O)NNC(=O)CN1C(=O)/C(=C/c2ccccc2)SC1=S	0	5	3	-2	-3	0	x
COc1ccc(C(=O)O/N=C(\N)Cc2ccc([N+](=O)[O-])cc2)c(OC)c1	1	5	1	5	86*	-3	68*	Full FLuc ctr=90*
CCC(=O)N1CCN(c2ccc(NC(=O)c3cc4ccccc4o3)cc2Cl)CC1	-9	20	-1	32	82*	34	25
COC(=O)/N=C/c1c(NCc2ccccc2)nc2c(C)cccn2c1=O	0	-17	3	-6	70*	-4	33
O=C(O)CCCCCN1C(=O)/C(=C\c2cn(-c3ccccc3)nc2-c2cccs2)SC1=S	7	91*	40	1	51*	103*	29
COc1ccc(-c2sc3cc(OC)c(OC)cc3c2C#CC(C)(C)O)cc1	-17	x	-2	3	46	17	x
O=C(Cc1ccc(-c2ccccc2)cc1)Nc1ccccn1	-3	10	-1	8	69*	68	55*	Full FLuc ctr=62*
CC(C)NC(=O)C1CC(=O)N(CCc2ccc(F)cc2)C1 (centres undefined)	x	x	0	x	x	x	x
COc1ccccc1N(C)S(=O)(=O)c1ccc(C(=O)NNC(=O)c2ccccc2O)cc1	-4	x	4	x	62*	x	60*	Full FLuc ctr=48*
CCOc1ccc(CCNC(=O)COC(=O)C2=NNC(=O)CC2)cc1OCC	0	-5	1	1	5	-10	x
COc1ccc(C)cc1S(=O)(=O)N(C)CC(=O)NCc1ccncc1	1	8	0	x	26	-4	x
CC(C)[C@]1(c2ccccc2)ON(c2ccccc2C(F)(F)F)C1=O	x	x	x	2	40	-20	x
CC(=O)Nc1ccc(N=Cc2c(O)c3ccccc3oc2=O)cc1	-3	1	0	0	53*	17	33
COc1ccc(NC(C)=O)cc1S(=O)(=O)NCCc1ccccn1	2	x	0	-3	-1	x	x
O=C(N/N=C/c1cc([N+](=O)[O-])ccc1O)c1cccc2ccccc12	x	94*	1	102*	62*	11	68*	Full FLuc ctr=43*
c1ccc2c(c1)CCN(c1nc3cc4c(cc3s1)OCCO4)C2	3	18	0	14	81*	x	77*	Full FLuc ctr=93*
O=c1c2ccccc2cnn1CCOc1ccccc1	-9	9	0	6	60*	20	69*	Full FLuc ctr=65*
COc1ccc(S(=O)(=O)N(C)C[C@@H]2OCc3cn(nn3)CCCC(=O)N([C@@H](C)CO)C[C@H]2C)cc1	x	x	0	x	x	x	x
C=C1CCC[C@]2(C)C[C@H]3OC(=O)C(CNC(CC)CO)[C@H]3CC12 (some centres undefined)	1	1	2	-35	42	17	x
O=C1C=C(c2cc3ccccc3s2)C[C@@H](c2ccc3c(c2)OCO3)C1	0	x	2	-17	67*	-11	41*	Full FLuc ctr=101*
SMILES	NR3A LBD binder	SKKanGAS inh	MPTP block	Beta apoptosis	Mdm2 MdmX PPI	CSC inhib	Mdm2 MdmX conf	others
COc1ccc(NS(=O)(=O)c2ccc(N3CCCC3=O)cc2)cn1	1	-2	0	16	35	29	x
COc1cc2cc(CN(CCc3ccccc3C)C(=S)NCCCN(C)C)c(=O)[nH]c2cc1OC	-1	6	-2	1	55*	3	22
O=C(Nc1ccc(Br)cc1)C1CCN(c2cnccn2)CC1	1	-1	-1	-3	15	12	x
O=C(C[C@H]1C[C@H](C(=O)N2CCCCC2)[C@@]2(CCc3ccccc3)c3[nH]c4ccc(Cl)cc4c3CCN2C1=O)NCc1cccc(C(F)(F)F)c1	-2	x	-1	x	66*	x	61*	Full FLuc ctr=34
CCN(CC(=O)Nc1c(F)cccc1F)C(=O)C1CCN(S(=O)(=O)c2ccc(C)cc2C)CC1	-1	-11	0	3	8	12	x
O=C(Nc1ccc2nc3n(c(=O)c2c1)CCCC3)c1cc([N+](=O)[O-])ccc1F	-3	7	-1	28	100*	-2	91*	Full FLuc ctr=52*
CC(C)Oc1ccc(S(=O)(=O)N2CCOCC2)cc1NC(=O)C1=COCCO1	1	-3	-1	-1	15	-6	x
COC(=O)N1C(=O)[C@@](c2ccccc2)(C2CCCC2)N1C(=O)OC	0	-1	0	1	74*	22	35
CNC(=O)c1cc(C(=O)c2ccc(Cl)cc2)c[nH]1	1	-1	1	x	-21	x	x
OC(c1cc(-c2ccc(C(F)(F)F)cc2)nc(C(F)(F)F)c1)C1CCCCN1 (centres undefined)	-7	12	3	108*	96*	104*	98*	Full FLuc ctr=52*
CC1CCN(S(=O)(=O)c2cccc(C(=O)NNC(=O)c3ccco3)c2)CC1	-1	1	2	-1	3	-20	x
O=C1NC(Cc2ccc(O)cc2)c2nc3cc(Cl)ccc3c(=O)n2-c2cc(Cl)ccc21 (centres undefined)	7	x	-1	x	x	x	x
CS(=O)(=O)c1ccc(Cl)c(NC(=O)C2CCN(S(=O)(=O)c3cccs3)CC2)c1	0	x	-1	-1	0	-13	x
CCCCCc1cc(=O)oc2c(C(CCN(CC)CC)c3cc(OC)c(OC)c(OC)c3)c(OC)cc(OC)c12 (centres undefined)	-5	9	1	31	100*	107*	39	Full FLuc ctr=32
O=C(OCc1ccc(Cl)c(Cl)c1)c1ccc[nH]1	-9	2	0	-1	-21	-6	x
COc1cccc(N2C(=NC(=O)C3CCCCC3)SC3CS(=O)(=O)CC32)c1 (centres undefined)	-1	-3	-2	-3	5	-1	x
CCOC(=O)c1c(CN(C)C)n(C)c2c(O)c(N=NC(N)=O)c3ccc(Br)cc3c12	3	20	-1	-6	77*	-1	47*	Full FLuc ctr=28
